Changes are numbered by the printed parent chain.

The target of the first test is T1, GST-Nv-NF-kB (Cys allele) (Nematostella vectensis, UniProt E5G601 2-411).
T1 sequence: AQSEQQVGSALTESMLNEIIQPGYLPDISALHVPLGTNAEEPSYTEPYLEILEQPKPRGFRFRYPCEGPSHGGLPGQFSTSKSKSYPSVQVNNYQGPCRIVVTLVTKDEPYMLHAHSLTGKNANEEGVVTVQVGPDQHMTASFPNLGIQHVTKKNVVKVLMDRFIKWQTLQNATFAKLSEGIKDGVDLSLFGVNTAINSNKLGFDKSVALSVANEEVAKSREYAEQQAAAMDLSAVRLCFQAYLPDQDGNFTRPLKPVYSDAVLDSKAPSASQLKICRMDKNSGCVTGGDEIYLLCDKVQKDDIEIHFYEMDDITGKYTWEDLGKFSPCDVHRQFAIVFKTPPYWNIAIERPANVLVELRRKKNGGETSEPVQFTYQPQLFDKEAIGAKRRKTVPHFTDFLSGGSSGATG
Nature of the test: protein-binding microarray (PBM); PBM: ~300 nM protein, 6 mM HEPES pH 7.8, 80 mM KCl, 0.5 mM EDTA, 0.5 mM EGTA, 6% glycerol, 35 ng/ul poly-dIdC, 1% milk, 1 h, room temperature; Ap Aiptasia and Nv Nematostella (sea anemones) / Co Capsaspora / Aq Amphimedon (sponge) / Dm Drosophila / Hu human; RHD is the Rel homology domain; high values mean tight binding. To be noted: dsDNA, one strand shown.
“CCGATTAACATCAGGGGCCGTAATGATGTTAATCGGGTCTTGATTCGCTTGACGCTGCTG”: the binding signal stood at 1.75 z-score.

Turning to “CCGATTAACATCAGGAACCTCCCTGATGTTAATCGGGTCTTGATTCGCTTGACGCTGCTG”, the binding signal is 2.34 z-score.

As for “CCGATTAACATCAGGCAGTTCCCTGATGTTAATCGGGTCTTGATTCGCTTGACGCTGCTG”, the binding signal worked out at 1.3 z-score.

As for “CCGATTAACATCAGGACACTCCCTGATGTTAATCGGGTCTTGATTCGCTTGACGCTGCTG”, the binding signal was 2.51 z-score. Regarding “CCGATTAACATCAGGACTTGCCCTGATGTTAATCGGGTCTTGATTCGCTTGACGCTGCTG”, the binding signal was 1.11 z-score. Same read-out and setting: next, “CCGATTAACATCAGGAACGTCCCTGATGTTAATCGGGTCTTGATTCGCTTGACGCTGCTG”: 3.14 z-score. The sequence “CCGATTAACATCATTGTCCCTTCTGATGTTAATCGGGTCTTGATTCGCTTGACGCTGCTG” gave a binding signal of 4.09 z-score.

“CCGATTAACATCAGGCACTTCCCTGATGTTAATCGGGTCTTGATTCGCTTGACGCTGCTG”: the binding signal was 1.51 z-score. Still for that read-out and setting: next, “CCGATTAACATCAACGGGTCCCTTGATGTTAATCGGGTCTTGATTCGCTTGACGCTGCTG”: 1.84 z-score.

With “CCGATTAACATCAGTCCCGCACTTGATGTTAATCGGGTCTTGATTCGCTTGACGCTGCTG”, the binding signal was 1.95 z-score. Still for that read-out and setting: next, “CCGATTAACATCAGGAATTGCCCTGATGTTAATCGGGTCTTGATTCGCTTGACGCTGCTG”: 2.2 z-score; “CCGATTAACATCAGTCCCTAAGCTGATGTTAATCGGGTCTTGATTCGCTTGACGCTGCTG”: 3.07 z-score; “CCGATTAACATCAGGAGCTTCCCTGATGTTAATCGGGTCTTGATTCGCTTGACGCTGCTG”: 1.03 z-score. Turning to “CCGATTAACATCAGTTGTCCCGCTGATGTTAATCGGGTCTTGATTCGCTTGACGCTGCTG”, the binding signal was found to be 1.89 z-score. The same measure, in the same setting: as for “CCGATTAACATCATAGTCCCATGTGATGTTAATCGGGTCTTGATTCGCTTGACGCTGCTG”, the figure is 2.41 z-score; as for “CCGATTAACATCAGGGCATGCCCTGATGTTAATCGGGTCTTGATTCGCTTGACGCTGCTG”, 1.29 z-score. The sequence “CCGATTAACATCAGGCATGCCCCTGATGTTAATCGGGTCTTGATTCGCTTGACGCTGCTG” registered a binding signal of 1.59 z-score. On the same count and under the same terms, next, “CCGATTAACATCAGGACCGTCCCTGATGTTAATCGGGTCTTGATTCGCTTGACGCTGCTG”: 3.73 z-score; “CCGATTAACATCAAGCCTGTCCCTGATGTTAATCGGGTCTTGATTCGCTTGACGCTGCTG”: 1.27 z-score.

The target in the next test is T2, GST-Nv-NF-kB (Ser allele) (Nematostella vectensis, UniProt A7UNT2 2-411).
T2 sequence: T1 sequence with Q21R, C66S, S207N, E215Q, V217A, E225K, A268E, D399E
Described as above. The following applies: dsDNA, one strand shown.
In the case of “CCGATTAACATCAGGTGATCACCTGATGTTAATCGGGTCTTGATTCGCTTGACGCTGCTG”, the binding signal was determined as 2.18 z-score. In turn, “CCGATTAACATCAGGCAGTTCCCTGATGTTAATCGGGTCTTGATTCGCTTGACGCTGCTG” displayed a binding signal of 1.25 z-score. Still for that read-out and setting: next, “CCGATTAACATCAAAATTTACCATGATGTTAATCGGGTCTTGATTCGCTTGACGCTGCTG”: 2.56 z-score; “CCGATTAACATCAGGTTATTCCATGATGTTAATCGGGTCTTGATTCGCTTGACGCTGCTG”: 2.28 z-score.

A further test addresses T3, GST-Dm-Relish (Drosophila melanogaster, UniProt Q94527 99-473).
T3 sequence: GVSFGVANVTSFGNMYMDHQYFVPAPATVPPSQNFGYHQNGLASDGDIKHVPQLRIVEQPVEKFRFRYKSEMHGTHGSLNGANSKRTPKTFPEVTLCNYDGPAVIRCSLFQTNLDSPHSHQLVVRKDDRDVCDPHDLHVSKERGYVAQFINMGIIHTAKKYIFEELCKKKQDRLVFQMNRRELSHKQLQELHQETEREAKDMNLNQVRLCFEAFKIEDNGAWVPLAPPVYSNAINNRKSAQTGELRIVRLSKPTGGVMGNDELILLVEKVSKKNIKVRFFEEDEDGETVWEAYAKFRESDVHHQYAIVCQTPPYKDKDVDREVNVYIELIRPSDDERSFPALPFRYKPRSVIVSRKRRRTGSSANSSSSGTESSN
The description is as above. To be noted: dsDNA, one strand shown.
The sequence “CCGATTAACATCAGGTGATCACCTGATGTTAATCGGGTCTTGATTCGCTTGACGCTGCTG” came in with a binding signal of 2.86 z-score. In turn, “CCGATTAACATCAGGAAACAACCTGATGTTAATCGGGTCTTGATTCGCTTGACGCTGCTG” came in with a binding signal of 1.07 z-score.

As to “CCGATTAACATCAGGAATTTTTATGATGTTAATCGGGTCTTGATTCGCTTGACGCTGCTG”, the binding signal came out at 1.94 z-score.

On to “CCGATTAACATCACGGAATTTCCTGATGTTAATCGGGTCTTGATTCGCTTGACGCTGCTG”, for which the binding signal is 1.89 z-score. Still for that read-out and setting: as for “CCGATTAACATCAAAATTCCGGGTGATGTTAATCGGGTCTTGATTCGCTTGACGCTGCTG”, the figure is 1.53 z-score; as for “CCGATTAACATCACAAAAATTCCTGATGTTAATCGGGTCTTGATTCGCTTGACGCTGCTG”, 2.38 z-score. Take “CCGATTAACATCACAAAAAATCCTGATGTTAATCGGGTCTTGATTCGCTTGACGCTGCTG”: the binding signal is 1.98 z-score. On the same count and under the same terms, as for “CCGATTAACATCAAAAATTTCCATGATGTTAATCGGGTCTTGATTCGCTTGACGCTGCTG”, the figure is 1.53 z-score. Same read-out and setting: next, “CCGATTAACATCAGAAAAATTCCTGATGTTAATCGGGTCTTGATTCGCTTGACGCTGCTG”: 2.97 z-score. Regarding “CCGATTAACATCAAAATTTACCATGATGTTAATCGGGTCTTGATTCGCTTGACGCTGCTG”, the binding signal was determined as 2.43 z-score.

Take “CCGATTAACATCAGGTTATTCCATGATGTTAATCGGGTCTTGATTCGCTTGACGCTGCTG”: the binding signal came out at 2.41 z-score. Still for that read-out and setting: next, “CCGATTAACATCAGAAAGTTTCCTGATGTTAATCGGGTCTTGATTCGCTTGACGCTGCTG”: 1.85 z-score; “CCGATTAACATCAGGAAATTTACTGATGTTAATCGGGTCTTGATTCGCTTGACGCTGCTG”: 1.36 z-score. The same measure, in the same setting: as for “CCGATTAACATCAGGAATAACCATGATGTTAATCGGGTCTTGATTCGCTTGACGCTGCTG”, the figure is 1.8 z-score. In the case of “CCGATTAACATCAAAAAGTTTCCTGATGTTAATCGGGTCTTGATTCGCTTGACGCTGCTG”, the binding signal amounted to 2.43 z-score. Still for that read-out and setting: as for “CCGATTAACATCAAGAAAATTCCTGATGTTAATCGGGTCTTGATTCGCTTGACGCTGCTG”, the figure is 1.53 z-score; as for “CCGATTAACATCAAAAATTCCAGTGATGTTAATCGGGTCTTGATTCGCTTGACGCTGCTG”, 1.57 z-score; as for “CCGATTAACATCAGGAATTTTCATGATGTTAATCGGGTCTTGATTCGCTTGACGCTGCTG”, 1.12 z-score. Same read-out and setting: next, “CCGATTAACATCAGGAAAATTCCTGATGTTAATCGGGTCTTGATTCGCTTGACGCTGCTG”: 1.52 z-score.

Values taken from publication PMC5700166.
